# Data as given in PubChem BioAssay (NCATS).
# Inconclusive results are not listed. Unmarked numbers belong to inactive results. Calls of active or inactive are those of the source. The call rests on the fitted dose curve; in most records, active means well fitted cell-killing curve with a large enough effect; inconclusive means small, poorly fitted or top-dose-only effect, or effect the other way; inactive means no such curve, though single readings can be large or run the other way.
# Columns and labels:
# [1] = Quantitative High-Throughput drug screen in 47 multiple myeloma cell lines against the NCATS MIPE library collection: KMS34_JCRB cell viability assay (AID 1918985); further: nearly all actives have a fitted effect of over 40% in size
# Procedure, shortened: (§1)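 Plated at 500 cells per well, myeloma lines received MIPE 4.0 compounds by pin tool. Following 48 h culture at 37 °C, CellTiter-Glo luminescence gave viability relative to DMSO and media-only controls.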
# [2] = Quantitative High-Throughput drug screen in 47 multiple myeloma cell lines against the NCATS MIPE library collection: OCIMY7_PLB cell viability assay (AID 1918987); details: OCI-MY7 myeloma viability, CellTiter-Glo ATP, 48 h; viability (% of DMSO): at 45.8 µM (top of the series); further: nearly all actives have a fitted effect of over 65% in size
# Procedure, shortened: as §1
# [3] = Quantitative High-Throughput drug screen in 47 multiple myeloma cell lines against the NCATS MIPE library collection: OPM1_PLB cell viability assay (AID 1918989); further: nearly all actives have a fitted effect of over 40% in size
# Procedure, shortened: as §1
# [4] = Quantitative High-Throughput drug screen in 47 multiple myeloma cell lines against the NCATS MIPE library collection: SKMM1_PLB cell viability assay (AID 1919863); details: SKMM1 myeloma viability, CellTiter-Glo ATP, 48 h; viability: active compounds read low; further: nearly all actives have a fitted effect of over 35% in size
# Procedure, shortened: as §1
# [5] = Quantitative High-Throughput drug screen in 47 multiple myeloma cell lines against the NCATS MIPE library collection: U266_ATCC cell viability assay (AID 1919864); further: nearly all actives have a fitted effect of over 35% in size
# Procedure, shortened: as §1
# [6] = Quantitative High-Throughput drug screen in 47 multiple myeloma cell lines against the NCATS MIPE library collection: XG6_PLB cell viability assay (AID 1919865); further: nearly all actives have a fitted effect of over 40% in size
# Procedure, shortened: as §1
# [7] = Quantitative High-Throughput drug screen in 47 multiple myeloma cell lines against the NCATS MIPE library collection: XG1_PLB cell viability assay (AID 1919866); further: nearly all actives have a fitted effect of over 35% in size
# Procedure, shortened: as §1
# [8] = Quantitative High-Throughput drug screen in 47 multiple myeloma cell lines against the NCATS MIPE library collection: UTMC2_PLB cell viability assay (AID 1919868); details: CellTiter-Glo ATP luminescence, 48 h; viability (% of DMSO control): at 45.8 µM (top of the series); further: nearly all actives have a fitted effect of over 55% in size
# Procedure, shortened: as §1
# [9] = Quantitative High-Throughput drug screen in 47 multiple myeloma cell lines against the NCATS MIPE library collection: PE2_PLB cell viability assay (AID 1919869); further: nearly all actives have a fitted effect of over 35% in size
# Procedure, shortened: as §1
# [10] = Quantitative High-Throughput drug screen in 47 multiple myeloma cell lines against the NCATS MIPE library collection: PCM6_Riken cell viability assay (AID 1919870); further: nearly all actives have a fitted effect of over 30% in size
# Procedure, shortened: as §1
# [11] = Quantitative High-Throughput drug screen in 47 multiple myeloma cell lines against the NCATS MIPE library collection: RPMI8226_ATCC cell viability assay (AID 1919871); further: nearly all actives have a fitted effect of over 30% in size
# Procedure, shortened: as §1
# [12] = Quantitative High-Throughput drug screen in 47 multiple myeloma cell lines against the NCATS MIPE library collection: OPM2_DSMZ cell viability assay (AID 1919872); further: nearly all actives have a fitted effect of over 30% in size
# Procedure, shortened: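 We plated 500 myeloma cells per well, pinned in MIPE 4.0 compounds, and incubated for 48 hours at 37C. ATP was then quantified with CellTiter-Glo, with DMSO and media-only wells defining 100% and 0%.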
# [13] = Quantitative High-Throughput drug screen in 47 multiple myeloma cell lines against the NCATS MIPE library collection: KMS11_JCRBsus cell viability assay (AID 1919873); further: nearly all actives have a fitted effect of over 50% in size
# Procedure, shortened: as §1
# [14] = Quantitative High-Throughput drug screen in 47 multiple myeloma cell lines against the NCATS MIPE library collection: KMS28BM_JCRB cell viability assay (AID 1919874); further: nearly all actives have a fitted effect of over 35% in size
# Procedure, shortened: as §1
# [15] = Quantitative High-Throughput drug screen in 47 multiple myeloma cell lines against the NCATS MIPE library collection: L363_DSMZ cell viability assay (AID 1918984); details: L363 myeloma viability, CellTiter-Glo ATP luminescence, 48 h; viability (% of control): at 45.8 µM (top of the series); further: nearly all actives have a fitted effect of over 40% in size
# Procedure, shortened: as §1
# [16] = Quantitative High-Throughput drug screen in 47 multiple myeloma cell lines against the NCATS MIPE library collection: VP6_DJ cell viability assay (AID 1919867); further: nearly all actives have a fitted effect of over 40% in size
# Procedure, shortened: as §1
# [17] = Quantitative High-Throughput drug screen in 47 multiple myeloma cell lines against the NCATS MIPE library collection: OCIMY5_PLB cell viability assay (AID 1918988); further: nearly all actives have a fitted effect of over 65% in size
# Procedure, shortened: as §1
# Potency means the concentration at half of the fitted maximal effect.
Structure (SMILES),Potency [1],Potency [2],Potency [3],viability [4] [%],Potency [5],Potency [6],Potency [7],Potency [8],Potency [9],Potency [10],Potency [11],Potency [12],Potency [13],Potency [14],Potency [15],Potency [16],Potency [4],Potency [17]
C[C@@H]1C[C@H]2[C@@H]3CCC4=CC(=O)C=C[C@]4(C)[C@@]3(F)[C@@H](O)C[C@]2(C)[C@@]1(O)C(=O)CO,inactive,inactive,inactive,118,inactive,inactive,inactive,inactive,inactive,inactive,0.0166 µM (active),inactive,0.0132 µM (active),inactive,,,,
Cc1cc2c(cc1C1(c3ccc(C(=O)O)cn3)CC1)C(C)(C)CCC2(C)C,,,,,inactive,,inactive,,26.4 µM (active),,0.0118 µM (active),,inactive,,inactive,,,
N#CC(c1ccc(Cl)cc1)c1c(Cl)cc(-n2ncc(=O)[nH]c2=O)cc1Cl (configuration not stated),,,5.9 µM (active),,,14.8 µM (active),18.7 µM (active),,18.7 µM (active),23.5 µM (active),,inactive,,,16.6 µM (active),20.9 µM (active),,
CC1C(=O)OC2C(O)C34C5CC(C(C)(C)C)C36C(OC(=O)C6O)OC4(C(=O)O5)C12O (configuration not stated),23.5 µM (active),inactive,inactive,,inactive,,,,inactive,,inactive,inactive,inactive,,,,11.8 µM (active),
CN(C)CCN(C)C(=O)c1ccc(NC(=O)Nc2ccc(-c3nc(N4CCOCC4)c4ccn(CC(F)(F)F)c4n3)cc2)cc1,0.372 µM (active),3.32 µM (active),0.0093 µM (active),,,,,0.0074 µM (active),0.0074 µM (active),,0.0833 µM (active),0.187 µM (active),0.0372 µM (active),0.0148 µM (active),,,0.209 µM (active),0.418 µM (active)
NC(N)=Nc1nc(CSCCC(N)=NS(N)(=O)=O)cs1,inactive,10.5 µM (active),16.6 µM (active),,20.9 µM (active),6.62 µM (active),14.8 µM (active),9.35 µM (active),20.9 µM (active),14.8 µM (active),inactive,,inactive,,,,,29.6 µM (active)
CNc1nc(-c2ccc3c(N)n[nH]c3c2)cc(N2C[C@@H](C(=O)NC3CCCCC3)CC[C@@H]2C)n1,20.9 µM (active),0.0662 µM (active),23.5 µM (active),,16.6 µM (active),20.9 µM (active),20.9 µM (active),,6.62 µM (active),18.7 µM (active),,23.5 µM (active),5.26 µM (active),23.5 µM (active),,5.9 µM (active),,
CCC(=C(c1ccc(O)cc1)c1ccc(OCCNC)cc1)c1ccccc1,26.4 µM (active),16.6 µM (active),18.7 µM (active),,29.6 µM (active),6.62 µM (active),11.8 µM (active),9.35 µM (active),,23.5 µM (active),26.4 µM (active),,8.33 µM (active),23.5 µM (active),,13.2 µM (active),20.9 µM (active),18.7 µM (active)
Cc1[nH]c(C=C2C(=O)Nc3ccc(S(=O)(=O)N(C)c4cccc(Cl)c4)cc32)c(C)c1C(=O)N1CCN(C)CC1,20.9 µM (active),18.7 µM (active),9.35 µM (active),,23.5 µM (active),9.35 µM (active),11.8 µM (active),11.8 µM (active),16.6 µM (active),14.8 µM (active),23.5 µM (active),20.9 µM (active),11.8 µM (active),,,13.2 µM (active),20.9 µM (active),
CN1CC(=O)N2C(Cc3c([nH]c4ccccc34)[C@H]2c2ccc3c(c2)OCO3)C1=O (some centres not stated),,,,129,inactive,,inactive,,inactive,,,inactive,,inactive,inactive,inactive,,
O=C(CC12CC3CC(CC(C3)C1)C2)Nc1cccc2nc(NCCNCCO)ccc12,26.4 µM (active),0.743 µM (active),7.43 µM (active),,23.5 µM (active),1.18 µM (active),2.96 µM (active),3.32 µM (active),7.43 µM (active),,,,,23.5 µM (active),,,16.6 µM (active),11.8 µM (active)
C[C@@H]1[C@H](O)[C@@H](C)C=CC=CC=CC=CC=CC=CC=C[C@H](O[C@@H]2O[C@H](C)[C@H](O)[C@H](N)[C@@H]2O)C[C@@H]2O[C@](O)(C[C@@H](O)C[C@@H](O)[C@H](O)CC[C@@H](O)C[C@@H](O)CC(=O)O[C@H]1C)C[C@H](O)[C@@H]2C(=O)O,11.8 µM (active),11.8 µM (active),,,,inactive,2.96 µM (active),,,3.32 µM (active),,,,,,3.72 µM (active),5.26 µM (active),4.18 µM (active)
CN1N=C(N)c2cn([C@@H]3O[C@H](COP(=O)(O)O)[C@@H](O)[C@@H]3O)c3ncnc1c23,0.833 µM (active),2.09 µM (active),0.469 µM (active),,5.26 µM (active),,,0.0235 µM (active),0.059 µM (active),1.05 µM (active),0.105 µM (active),,,23.5 µM (active),,,1.32 µM (active),0.296 µM (active)
O=C(Nc1ccc(OC(F)(F)F)cc1)c1sccc1NCc1ccnc2ccccc12,10.5 µM (active),16.6 µM (active),,,,,5.9 µM (active),23.5 µM (active),20.9 µM (active),,,18.7 µM (active),7.43 µM (active),,,,18.7 µM (active),2.96 µM (active)
Cc1cc(OCCCS(C)(=O)=O)cc(C)c1-c1cccc(COc2ccc3c(c2)OC[C@H]3CC(=O)O)c1,inactive,18.7 µM (active),,,inactive,23.5 µM (active),16.6 µM (active),,,,,,18.7 µM (active),20.9 µM (active),,2.35 µM (active),14.8 µM (active),
CC1(COc2ccc3c(c2)ncn3-c2ccc3cccc(N4CCC(N)CC4)c3n2)COC1,1.05 µM (active),0.059 µM (active),0.0235 µM (active),,0.059 µM (active),,,,0.0148 µM (active),,20.9 µM (active),0.743 µM (active),,0.372 µM (active),,,16.6 µM (active),
c1ccc(CNc2nc(N3CCOc4ccccc43)nc3c2CCCC3)cc1,,,inactive,,inactive,inactive,inactive,,,inactive,,,,inactive,inactive,,,
COc1nc(C)cnc1NS(=O)(=O)c1cccnc1-c1ccc(-c2nnco2)cc1,,,,126,inactive,inactive,inactive,inactive,inactive,inactive,inactive,inactive,inactive,inactive,inactive,inactive,,
COc1cc2ncnc(Nc3cc(Br)c(O)c(Br)c3)c2cc1OC,6.62 µM (active),0.0042 µM (active),2.35 µM (active),,,0.0047 µM (active),0.0074 µM (active),0.526 µM (active),0.0833 µM (active),,8.33 µM (active),,,inactive,,,0.0469 µM (active),0.0023 µM (active)
CNC(=O)c1ccc2c(C(=Nc3cccc(CN(C)C)c3)c3ccccc3)c(O)[nH]c2c1,,,18.7 µM (active),,,16.6 µM (active),14.8 µM (active),16.6 µM (active),18.7 µM (active),16.6 µM (active),13.2 µM (active),inactive,,8.33 µM (active),4.18 µM (active),16.6 µM (active),,
CN[C@@H](C)[C@H]1[C@H](O)C[C@@]2(C)[C@@H]3CC[C@H]4C(C)(C)[C@@H](NC)CC[C@@]45C[C@@]35CC[C@]12C,,,inactive,,inactive,23.5 µM (active),,,inactive,,,inactive,,inactive,inactive,,,
Cc1c(-c2cccc3c(CCCOc4cccc5ccccc45)c(C(=O)O)n(Cc4cccnc4)c23)c(COc2ccc(N3CCN([S+](=O)([O-])N(C)C)CC3)cc2)nn1C,,,,,,,inactive,20.9 µM (active),18.7 µM (active),inactive,,16.6 µM (active),,,inactive,8.33 µM (active),23.5 µM (active),
CCCCC(C=O)NC(=O)C(CC(C)C)NC(=O)OCc1ccccc1 (configuration not stated),,,,,,inactive,inactive,,,,,14.8 µM (active),,23.5 µM (active),inactive,,,
CNC1[C@H](O)C(O[C@@H]2C(O)C(O[C@H]3O[C@H]([C@@H](C)NC)CC[C@H]3N)[C@@H](N)C[C@H]2N)OC[C@]1(C)O (some centres not stated),inactive,inactive,,103,inactive,inactive,18.7 µM (active),,,inactive,inactive,inactive,,inactive,,,,inactive
Oc1cc(O)cc(C=Cc2ccc(O)c(O)c2)c1,11.8 µM (active),5.26 µM (active),16.6 µM (active),,,5.26 µM (active),8.33 µM (active),,4.18 µM (active),10.5 µM (active),,,,,,10.5 µM (active),23.5 µM (active),20.9 µM (active)
C[C@@H]1CC=CC=CC=CC=C[C@@H](O[C@@H]2O[C@H](C)[C@@H](O)[C@H](N)[C@H]2O)C[C@@H]2O[C@](O)(C[C@@H](O)C[C@@H]3O[C@@H]3C=CC(=O)O1)C[C@H](O)[C@@H]2C(=O)O,18.7 µM (active),2.96 µM (active),16.6 µM (active),,,,4.69 µM (active),,9.35 µM (active),16.6 µM (active),,,16.6 µM (active),20.9 µM (active),,10.5 µM (active),,11.8 µM (active)
CC1(C)CC(=O)c2c(C(F)(F)F)nn(-c3ccc(C(N)=O)c(NC4CCC(O)CC4)c3)c2C1 (configuration not stated),0.105 µM (active),0.0662 µM (active),0.105 µM (active),,0.0935 µM (active),,,,0.118 µM (active),,,0.166 µM (active),0.0118 µM (active),0.0372 µM (active),,,0.187 µM (active),0.118 µM (active)
C#C[C@]1(O)CC[C@H]2[C@H]3CCc4cc(OC)ccc4[C@H]3CC[C@@]21C,,,,,,16.6 µM (active),14.8 µM (active),,,,,inactive,,,inactive,,,
